# Measured values published in PubChem BioAssay.
# Records with an inconclusive call do not appear. Activity calls are given as the source filed them.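 Rule for the calls, unless noted: active = response below a set limit, under 55% cells CD8-positive and vesicle-bound, and CD8 cells' 90th-percentile brightness under 279; inactive = the rest.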
# Key:
# [1] = yeast TOR pathway RPL19A-GFP modulators, primary screen, cell-based, S. cerevisiae, multiplex flow cytometry (AID 1862; in the data active = percent of DMSO control GFP below about 86%;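 note: lower values mimic rapamycin by blocking the RPL19A rise seen in DMSO cells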); conditions: S. cerevisiae RPL19A-GFP strain, flow cytometry fluorescence, 3 h; at 10 µM; stronger effect = lower value
# [2] = modulators of MEP2-GFP levels in yeast, primary screen, S. cerevisiae, multiplex flow cytometry (AID 1867;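 active = GFP response, as percent of the DMSO control, above the screen-wide mean plus 3 SD, about 139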;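 note: median GFP channel fluorescence of barcode-gated MEP2-GFP cells measured by flow cytometry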); conditions: S. cerevisiae MEP2-GFP strain, 3 h, at 10 µM, stronger effect = higher value, 100% means same as DMSO wells
# [3] = modulators of CIT2-GFP expression in yeast, primary screen, S. cerevisiae, GFP fusion, multiplex flow cytometry (AID 1870;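 active = percent response above a set limit, the screen-wide mean plus 3 SD, cut at about 130% in these data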;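 note: barcoded CIT2-GFP strain pooled with four other GFP strains with rapamycin as positive control; median GFP fluorescence per well over plate mean of DMSO wells so 100% = DMSO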); conditions: 3 h, at 10 µM, stronger effect = higher value
# [4] = modulators of LAP4-GFP expression in yeast, primary screen, S. cerevisiae, multiplex flow cytometry (AID 1873;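 active = GFP signal, as percent of the solvent control, above the screen mean plus 3 SD, about 149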); conditions: 3 h, at 10 µM, stronger effect = higher value
# [5] = modulators of AGP1-GFP expression in yeast TOR pathway, primary screen, cell-based, multiplex flow cytometry, S. cerevisiae (AID 1887;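 active = GFP signal above the screen-wide mean plus 3 SD, that is over about 124.5% of the solvent control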;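 note: AGP1-GFP fusion strain of S. cerevisiae within a five-strain barcoded multiplex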); conditions: 3 h, at 10 µM, stronger effect = higher value
# [6] = inhibitors of CD8+ T cell-vesicle binding, pilot screen, LFA-1/ICAM-1 modulator project, MLPCN validation set, flow cytometry (AID 2523); conditions: 2C mouse CD8+ T cells, at 7 µM, stronger effect = lower value; double positive events: measured here: CD8+/vesicle+ event percentage;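 for vesicle binding response: mean PE anti-B7-1 fluorescence of CD8+ cells relative to row control; 100% = QL9-loaded vesicles with DMSO vehicle in the same plate row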
# [7] = molecular target: Integrin beta-1 (Homo sapiens) + Integrin alpha-4 (Homo sapiens) (UniProt P13612+P05556); assay: inhibition of HUTS-21 binding to VLA-4, pilot screen, VLA-4 allosteric modulator project, U937 cells, HUTS-21 mAb, flow cytometry, validation set (AID 2674;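 active = inhibition above 50%, about 3 SD of the validation set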;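 note: antibody binding induced by the VLA-4 ligand LDV present at three times its Kd; 0% = LDV ligand with antibody and no compound and 100% = antibody without LDV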); conditions: HUTS-21 LIBS mAb binding, at 6.7 µM, stronger effect = higher value, binding induced by LDV ligand
# Chain of Integrin beta-1 (Homo sapiens) + Integrin alpha-4 (Homo sapiens) (P05556 whole entry, looked up): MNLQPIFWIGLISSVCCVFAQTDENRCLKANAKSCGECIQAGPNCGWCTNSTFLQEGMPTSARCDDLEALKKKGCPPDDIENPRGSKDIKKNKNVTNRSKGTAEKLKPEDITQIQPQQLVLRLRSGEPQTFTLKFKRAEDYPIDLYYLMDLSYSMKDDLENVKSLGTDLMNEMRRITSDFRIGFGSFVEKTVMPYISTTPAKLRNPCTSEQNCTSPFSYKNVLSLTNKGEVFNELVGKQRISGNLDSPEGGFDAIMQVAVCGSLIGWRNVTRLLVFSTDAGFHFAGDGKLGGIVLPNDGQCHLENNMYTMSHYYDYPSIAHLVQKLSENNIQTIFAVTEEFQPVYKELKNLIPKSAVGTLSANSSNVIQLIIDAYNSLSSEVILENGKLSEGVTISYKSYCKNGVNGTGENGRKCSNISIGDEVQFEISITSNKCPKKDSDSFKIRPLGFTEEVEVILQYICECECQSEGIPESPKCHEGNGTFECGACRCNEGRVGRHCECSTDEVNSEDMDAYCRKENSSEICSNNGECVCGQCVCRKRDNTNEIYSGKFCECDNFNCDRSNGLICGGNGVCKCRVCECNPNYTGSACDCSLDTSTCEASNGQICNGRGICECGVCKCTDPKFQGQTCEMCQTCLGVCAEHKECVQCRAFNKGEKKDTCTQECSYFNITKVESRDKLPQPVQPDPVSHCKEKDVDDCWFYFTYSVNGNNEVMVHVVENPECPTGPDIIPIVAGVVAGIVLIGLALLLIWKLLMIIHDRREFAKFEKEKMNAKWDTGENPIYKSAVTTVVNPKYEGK
# Chain of Integrin beta-1 (Homo sapiens) + Integrin alpha-4 (Homo sapiens) (P13612 whole entry, looked up): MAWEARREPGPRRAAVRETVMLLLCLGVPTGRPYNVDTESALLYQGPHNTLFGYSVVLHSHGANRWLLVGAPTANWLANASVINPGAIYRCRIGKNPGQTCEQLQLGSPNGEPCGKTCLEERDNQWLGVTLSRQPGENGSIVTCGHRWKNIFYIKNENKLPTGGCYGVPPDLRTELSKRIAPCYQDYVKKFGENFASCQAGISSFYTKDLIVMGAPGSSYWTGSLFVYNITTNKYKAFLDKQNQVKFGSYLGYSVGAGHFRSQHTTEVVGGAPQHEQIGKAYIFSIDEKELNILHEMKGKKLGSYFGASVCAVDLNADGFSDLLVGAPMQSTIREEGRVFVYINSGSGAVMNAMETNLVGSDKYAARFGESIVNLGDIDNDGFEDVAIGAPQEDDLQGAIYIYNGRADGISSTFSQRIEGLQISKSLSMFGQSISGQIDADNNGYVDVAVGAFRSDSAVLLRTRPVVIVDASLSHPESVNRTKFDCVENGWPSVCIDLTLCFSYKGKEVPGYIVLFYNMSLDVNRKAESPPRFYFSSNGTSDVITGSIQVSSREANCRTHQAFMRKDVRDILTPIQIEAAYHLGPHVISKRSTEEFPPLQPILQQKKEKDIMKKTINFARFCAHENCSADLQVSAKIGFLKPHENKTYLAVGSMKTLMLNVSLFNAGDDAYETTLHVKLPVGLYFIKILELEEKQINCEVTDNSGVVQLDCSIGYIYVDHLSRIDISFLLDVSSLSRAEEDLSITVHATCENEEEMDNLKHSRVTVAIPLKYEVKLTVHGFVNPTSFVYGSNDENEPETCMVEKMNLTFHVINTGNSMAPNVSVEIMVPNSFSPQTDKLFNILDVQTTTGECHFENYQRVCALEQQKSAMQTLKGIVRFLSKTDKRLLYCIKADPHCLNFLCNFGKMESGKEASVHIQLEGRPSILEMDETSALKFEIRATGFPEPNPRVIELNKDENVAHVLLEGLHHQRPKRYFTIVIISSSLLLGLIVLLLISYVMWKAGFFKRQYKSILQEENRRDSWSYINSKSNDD
# [8] = superoxide lowering in aged yeast cells, pilot screen, validation compound set (AID 2706;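 active = superoxide response below 65% of plate, a cut near 3 SD across the whole screen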;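 note: yeast exposed to compound for one week at 30 degrees C before staining; 100% = mean of all compound wells on the same plate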); conditions: S. cerevisiae aging, superoxide DHE fluorescence; at 10 µM; stronger effect = lower value
# [9] = molecular target: Beta-adrenergic receptor kinase 1 (Homo sapiens) (UniProt P25098); assay: GRK2 binders displacing RNA aptamer, biochemical, validation, human GRK2, bead flow cytometry (AID 488806;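 active = aptamer binding inhibition above 30%, about 3 SD of noise from non-fluorescent compounds; inactive = inhibition at or below 30%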); conditions: bead-bound GRK2, FAM-aptamer displacement, at 10 µM, stronger effect = higher value
# Chain of Beta-adrenergic receptor kinase 1 (Homo sapiens) (P25098 whole entry, looked up): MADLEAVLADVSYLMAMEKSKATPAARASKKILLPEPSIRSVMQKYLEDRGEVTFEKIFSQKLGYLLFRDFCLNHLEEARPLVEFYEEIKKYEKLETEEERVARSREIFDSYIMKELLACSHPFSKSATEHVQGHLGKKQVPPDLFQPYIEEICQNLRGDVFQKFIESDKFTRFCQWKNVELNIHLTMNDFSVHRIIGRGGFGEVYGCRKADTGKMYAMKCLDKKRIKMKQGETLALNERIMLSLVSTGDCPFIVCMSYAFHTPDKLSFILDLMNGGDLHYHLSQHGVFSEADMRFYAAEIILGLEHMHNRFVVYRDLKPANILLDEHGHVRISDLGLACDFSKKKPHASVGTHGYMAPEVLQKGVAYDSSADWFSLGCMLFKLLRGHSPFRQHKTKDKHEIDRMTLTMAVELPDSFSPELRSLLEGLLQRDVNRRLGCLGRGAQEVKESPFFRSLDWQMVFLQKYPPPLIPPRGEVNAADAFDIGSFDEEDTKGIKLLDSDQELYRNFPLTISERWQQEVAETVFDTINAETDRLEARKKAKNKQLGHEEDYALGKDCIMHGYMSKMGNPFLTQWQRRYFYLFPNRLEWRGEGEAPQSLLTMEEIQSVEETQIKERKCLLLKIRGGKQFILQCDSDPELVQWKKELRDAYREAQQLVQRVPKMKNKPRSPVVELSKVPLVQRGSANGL
# [10] = molecular target: Beta-2 adrenergic receptor (Homo sapiens) (UniProt P07550); assay: beta2AR agonists driving receptor internalization, pilot screen, cell-based, FAP fluorogen, flow cytometry, validation set (AID 504459;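 active = percent response above 42, roughly 3 SD of non-fluorescent test compounds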;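 note: agonist-driven loss of surface beta2AR via internalization measured by FAP dye flow cytometry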); conditions: Am2.2-beta2AR cells, FAP surface receptor flow cytometry; at 10 µM; stronger effect = higher value
# Chain of Beta-2 adrenergic receptor (Homo sapiens) (P07550 whole entry, looked up): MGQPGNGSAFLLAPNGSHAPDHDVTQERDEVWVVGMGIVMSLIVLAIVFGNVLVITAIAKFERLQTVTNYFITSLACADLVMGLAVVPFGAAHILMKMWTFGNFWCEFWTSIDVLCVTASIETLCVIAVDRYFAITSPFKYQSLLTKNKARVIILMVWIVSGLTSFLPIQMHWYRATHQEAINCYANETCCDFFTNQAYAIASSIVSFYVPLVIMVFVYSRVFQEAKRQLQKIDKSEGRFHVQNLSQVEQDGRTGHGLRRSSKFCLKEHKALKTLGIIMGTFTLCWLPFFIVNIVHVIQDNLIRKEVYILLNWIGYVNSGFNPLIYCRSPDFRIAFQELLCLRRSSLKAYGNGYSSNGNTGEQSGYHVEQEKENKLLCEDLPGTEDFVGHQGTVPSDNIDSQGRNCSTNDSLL
# [11] = molecular target: AP-2 complex subunit beta (Homo sapiens) (UniProt P63010); assay: inhibitors of arrestin peptide binding to AP2, pilot screen, biochemical, validation set, GST-AP2 beads, flow cytometry (AID 504541;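 active = inhibition above 54%, about 3 SD of non-fluorescent compounds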;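 note: AP2 carries R879A mutation and is captured from E. coli lysate; bead-bound FITC arrestin peptide fluorescence measuring arrestin peptide binding to AP2; 0% = DMSO wells and 100% = excess unlabeled arrestin peptide control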); conditions: FITC arrestin peptide, at 10 µM, stronger effect = higher value, AP2 beta2 appendage fragment, R879A mutant
# Chain of AP-2 complex subunit beta (Homo sapiens) (P63010 whole entry, looked up, the tested form may be a part, one chain of several): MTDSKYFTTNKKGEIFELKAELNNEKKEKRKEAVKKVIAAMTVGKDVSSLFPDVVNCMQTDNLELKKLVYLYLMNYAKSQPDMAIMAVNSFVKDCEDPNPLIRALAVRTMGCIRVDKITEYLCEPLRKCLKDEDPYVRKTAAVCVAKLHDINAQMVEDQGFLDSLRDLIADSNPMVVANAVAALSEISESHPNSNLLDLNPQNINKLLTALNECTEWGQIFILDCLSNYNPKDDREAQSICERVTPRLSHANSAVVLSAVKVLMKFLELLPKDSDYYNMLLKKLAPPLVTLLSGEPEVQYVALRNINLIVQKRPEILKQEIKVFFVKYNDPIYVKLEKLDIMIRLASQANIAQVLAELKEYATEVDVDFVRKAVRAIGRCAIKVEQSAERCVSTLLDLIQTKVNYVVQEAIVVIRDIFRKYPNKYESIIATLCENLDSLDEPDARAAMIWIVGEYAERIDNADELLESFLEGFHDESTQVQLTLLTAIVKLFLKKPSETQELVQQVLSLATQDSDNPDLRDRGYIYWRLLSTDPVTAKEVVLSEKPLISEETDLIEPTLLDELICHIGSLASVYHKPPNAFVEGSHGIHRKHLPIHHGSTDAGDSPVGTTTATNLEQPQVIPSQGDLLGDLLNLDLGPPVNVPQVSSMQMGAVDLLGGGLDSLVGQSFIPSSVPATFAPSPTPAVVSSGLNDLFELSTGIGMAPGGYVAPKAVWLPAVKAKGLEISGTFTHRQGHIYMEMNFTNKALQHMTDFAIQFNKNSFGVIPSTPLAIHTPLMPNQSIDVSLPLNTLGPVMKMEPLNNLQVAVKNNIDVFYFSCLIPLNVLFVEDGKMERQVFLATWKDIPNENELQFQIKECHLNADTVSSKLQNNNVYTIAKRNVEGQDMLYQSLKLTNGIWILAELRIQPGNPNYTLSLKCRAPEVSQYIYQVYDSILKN
# [12] = yeast V-ATPase proton transport modulators, S. cerevisiae, pHLuorin, HTS validation (AID 504600; in the data active = response above about 15%;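 note: plate controls were DMSO for no effect and reference compound for full effect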); conditions: S. cerevisiae pHLuorin cytosolic pH, at 10 µM, stronger effect = higher value
# [13] = tested on: anti-desmoglein-3 scFv antibody binding to human DSG3; assay: inhibitors of anti-DSG3 scFv binding to DSG3, pilot screen, biochemical, validation compound set, bead-based, flow cytometry (AID 588368;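 active = binding below the plate cutoff, the plate median minus 3 SD, with a reading above zero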;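 note: signal is the median channel fluorescence of bead-bound GFP antibody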); conditions: Protein G beads, DSG3-Fc, scFv-GFP binding, at 10 µM, stronger effect = lower value
# [14] = inhibitors of fungal efflux pumps CDR1, CDR2, MDR1, pilot screen, validation compound set, multiplex, phenotypic (AID 588506;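 active = efflux inhibition above 0.42, the validation set average plus 4 SD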;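 note: Nile Red retained in cells so higher fluorescence means more efflux inhibition; 0 = negative control wells and 1 = enniatin B 25 µM full block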); conditions: S. cerevisiae pump-expressing triplex, Nile Red efflux flow cytometry; at 10 µM; stronger effect = higher value; the pumps come from Candida albicans
# [15] = molecular target: ATP-binding cassette sub-family B member 6 (Homo sapiens) (UniProt Q9NP58); assay: ABCB6 transporter inhibitors, pilot screen, K562-ABCB6 cells, flow cytometry, validation set (AID 588550;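 active = inhibition above the screen-wide mean plus 3 SD, about 51%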;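 note: 0% = DMSO wells and 100% = benzethonium chloride 70 µM positive control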); conditions: K562-ABCB6 porphyrin accumulation, 1 h, at 10 µM, stronger effect = higher value
# Chain of ATP-binding cassette sub-family B member 6 (Homo sapiens) (Q9NP58 whole entry, looked up): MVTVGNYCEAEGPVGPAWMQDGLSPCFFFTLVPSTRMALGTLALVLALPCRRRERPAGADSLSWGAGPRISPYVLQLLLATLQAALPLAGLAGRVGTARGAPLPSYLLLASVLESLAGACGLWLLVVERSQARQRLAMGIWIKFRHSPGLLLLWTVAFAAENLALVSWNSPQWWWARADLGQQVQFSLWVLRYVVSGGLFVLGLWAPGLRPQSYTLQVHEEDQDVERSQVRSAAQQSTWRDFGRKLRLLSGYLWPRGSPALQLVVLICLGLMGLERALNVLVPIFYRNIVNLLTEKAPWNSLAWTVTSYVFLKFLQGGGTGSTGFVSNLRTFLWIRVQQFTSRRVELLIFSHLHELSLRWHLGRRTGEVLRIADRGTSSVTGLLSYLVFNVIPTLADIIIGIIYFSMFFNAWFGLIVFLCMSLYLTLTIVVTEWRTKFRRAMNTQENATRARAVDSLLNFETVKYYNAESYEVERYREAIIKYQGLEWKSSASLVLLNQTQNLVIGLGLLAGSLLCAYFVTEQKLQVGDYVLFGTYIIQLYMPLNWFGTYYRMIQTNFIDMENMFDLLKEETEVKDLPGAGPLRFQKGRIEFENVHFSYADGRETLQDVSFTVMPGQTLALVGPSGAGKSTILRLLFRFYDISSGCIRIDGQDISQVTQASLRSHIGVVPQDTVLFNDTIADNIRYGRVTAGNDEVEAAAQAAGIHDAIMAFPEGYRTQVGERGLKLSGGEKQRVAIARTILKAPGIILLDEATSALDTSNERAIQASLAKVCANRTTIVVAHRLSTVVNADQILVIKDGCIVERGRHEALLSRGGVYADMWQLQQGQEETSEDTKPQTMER
# [16] = promoters of myeloid differentiation in arrested cells, primary screen, cell-based, GFP/MAC1 double positive, flow cytometry, validation set (AID 588685;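 active = differentiation response of at least 50%, scaled between solvent and reference control, from cells with both markers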;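 note: compound exposure lasts four days before antibody staining and flow analysis; 0% = DMSO wells and 100% = 5 µM fulvestrant positive control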); conditions: ER-HoxA9 marrow cells, stronger effect = higher value, normalized: vehicle 0, fulvestrant 100
SMILES,percent of DMSO control GFP [1],GFP response vs DMSO [2],percent response of DMSO control [3],GFP response vs DMSO [4],"GFP response, % of DMSO [5]",double positive events [6] [%],vesicle binding response [6],inhibition [7],superoxide response (% of plate) [8],aptamer binding inhibition [9],response [10],inhibition [11],response [12],binding (% of control) [13],efflux inhibition (fraction of control) [14],inhibition [15],differentiation response [16]
Cc1ccc(S(=O)(=O)N[C@@H](C)C(=O)N2CCC(C(=O)N3CCC[C@H]3C(=O)O)CC2)cc1,95% (inactive),129% (inactive),103% (inactive),79.2% (inactive),88.4% (inactive),71,174% (inactive),3.55% (inactive),92.7% (inactive),9% (inactive),-2.38% (inactive),-9.12% (inactive),-1.19% (inactive),100% (inactive),-0.2 (inactive),8% (inactive),0% (inactive)
Cc1cc(O)c(C(C)C)cc1C1(c2cc(C(C)C)c(O)cc2C)OC(=O)c2ccccc21,104% (inactive),107% (inactive),104% (inactive),120% (inactive),108% (inactive),61.7,219% (inactive),43.2% (inactive),88.7% (inactive),-2% (inactive),3.1% (inactive),62.6% (active),-4.85% (inactive),101% (inactive),-0.09 (inactive),5% (inactive),15.7% (inactive)
Cc1ccc(C2CC(=O)C(C=NCCN3CCN(C(=S)Nc4ccccc4)CC3)=C(O)C2)cc1 (stereo not given),103% (inactive),104% (inactive),91.2% (inactive),110% (inactive),107% (inactive),60.8,417% (inactive),-0.27% (inactive),104% (inactive),5% (inactive),-26.2% (inactive),-7.49% (inactive),-3.06% (inactive),101% (inactive),0.5 (active),3% (inactive),-10.9% (inactive)
CCOc1cc2c(cc1OCC)C(c1ccccc1)N(c1ccc(C(=O)O)cc1)C(=O)C2 (stereo not given),106% (inactive),109% (inactive),95.5% (inactive),113% (inactive),107% (inactive),61.4,151% (inactive),11% (inactive),92% (inactive),-1% (inactive),3.08% (inactive),-11.9% (inactive),1.91% (inactive),96.8% (inactive),-0.1 (inactive),7% (inactive),8.59% (inactive)
Cc1nc2ccccn2c(=O)c1CCN1CCC(C(=O)c2ccc(F)cc2)CC1,103% (inactive),105% (inactive),104% (inactive),101% (inactive),104% (inactive),56.6,166% (inactive),-26.6% (inactive),95.8% (inactive),0% (inactive),-22.4% (inactive),51.2% (inactive),-1.11% (inactive),106% (inactive),-0.025 (inactive),2% (inactive),-10.4% (inactive)
